Only some compounds are listed: those with a hit (about 4.1% of all), similar ones and a draw of the others.
DAX1 inh-1 – DAX1 (NR0B1) inhibition, primary screen | 370,000 compounds, 1.1% hits | inhibition, % at 6.8 µM | HEK293T StAR-luciferase reporter, SF-1/DAX-1 repression relief;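 active = inhibition above the mean over all tested compounds plus 3 SD, cut at about 3.6% in these data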;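 note: 0% = DAX-1 cells with DMSO and 100% = cells lacking DAX-1 with DMSO; higher inhibition means more luminescence from relief of DAX-1 repression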
DAX1 inh-2 – inhibitors of human orphan nuclear receptor DAX1 (NR0B1); HEK293 Gal4-DAX1 luciferase reporter, luminescence; inhibition, % at 6.75 µM; AID 504766; 340,000 compounds, 0.99% hits; P51843;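 active = inhibition above the mean over all tested compounds plus 3 SD, cut at about 4.2% in these data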;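 note: 0% = DAX1-transfected cells with DMSO and 100% = empty-vector control cells with DMSO; inhibition shows as a rise in luminescence from relieved DAX1 repression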
Target sequence (P51843 207-470 limits assumed): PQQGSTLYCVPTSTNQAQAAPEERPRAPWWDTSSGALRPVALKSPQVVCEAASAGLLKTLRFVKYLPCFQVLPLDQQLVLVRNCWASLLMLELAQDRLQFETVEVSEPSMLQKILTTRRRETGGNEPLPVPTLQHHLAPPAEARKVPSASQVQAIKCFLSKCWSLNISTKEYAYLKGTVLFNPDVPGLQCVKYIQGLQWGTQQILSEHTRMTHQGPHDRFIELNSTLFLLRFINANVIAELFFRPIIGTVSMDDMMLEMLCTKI
ssDAF-12 act – activates DAF-12 receptor from parasite S. stercoralis | HEK293 ssDAF-12/GRIP1 lit1-tk-luc reporter, luminescence; % of 3 µM dafachronic acid response | activation, % at 6.8 µM | 370,000 compounds, 1% hits;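 active = activation above the mean over all tested compounds plus 3 SD, cut at about 0.9% in these data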;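 note: 0% = DMSO-only wells and 100% = 3 µM delta7-dafachronic acid wells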
hgDAF12 agonist – hgDAF-12 agonism, primary luciferase screen; HEK293 GAL4-hgDAF12 UAS-luciferase reporter, agonist luminescence; normalized to butyrate control; activation, % at 6.8 µM; 370,000 compounds, 1.8% hits; AID 687014;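 active = activation above a cutoff set at the mean of all screened compounds plus 3 SD, cut at about 10% in these data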;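 note: 0% = DMSO wells and 100% = sodium butyrate wells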
hcDAF-12 act – H. contortus DAF-12 activation, primary screen; HEK293 hcDAF-12 lit1-tk-luc reporter, luminescence; 0% DMSO, 100% Δ7-dafachronic acid; activation, % at 6.8 µM; 370,000 compounds, 1.4% hits;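 active = activation above the mean of all tested compounds plus 3 SD, cut at about 5.5% in these data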;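 note: 100% = response to 3 µM Δ7-dafachronic acid high control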
Numbers without * were called inactive; . = no result shown.

SMILES | DAX1 inh-1 | DAX1 inh-2 | ssDAF-12 act | hgDAF12 agonist | hcDAF-12 act
COC(=O)[C@H](C(C)C)N(CCCc1cn(CC2CCCCC2)nn1)S(=O)(=O)c1ccccc1Br | -1 | . | -2 | -2 | -2
O=C(Nc1ccccc1)c1nc[nH]c1C(=O)NCCNC(=O)c1[nH]cnc1C(=O)Nc1ccccc1 | -2 | -1 | -1 | -1 | 1
C[C@@H]1CCCN1c1cccc2c1S(=O)(=O)N1CC[C@H](C1)O2 | 0 | . | 1 | 0 | -3
Cc1ccc(N2C(=O)N(CC(=O)Nc3ccc(C)cc3Cl)C(=O)C2C)cc1 (stereo unspecified) | 0 | 0 | -1 | -2 | -1
c1cnc2ncc3sccc3c2c1 | 0 | 0 | -1 | 2 | 2
CNc1ccc(-c2cccc(C(C)=O)c2)cn1 | 0 | . | -1 | 5 | 1
CC(C)CCN1CCC(CN2C(=O)C(=O)NC[C@@H]2CC(C)C)CC1 | -1 | . | -1 | 1 | -1
Nc1ccc(O)c2c1C(=O)c1ccccc1C2=O | 1 | 4.4* | -1 | 3 | 1
Cc1ccc(SCC(=O)NNC(=O)c2cncc(Br)c2)cc1 | 0 | 5.9* | -1 | -1 | -1
CC(C)C[C@H]1COc2ccc(Cl)cc2S(=O)(=O)N1 | -1 | . | -2 | 0 | 0
CCOc1cc(C(=O)NCCOC)cc(OCC)c1OCC | 0 | 0 | 1.5* | 2 | 2
CCc1nc2c(OCCOc3ccc(F)cc3)cccn2c1N(C)C(=O)c1ccc(OC)cc1 | 0 | . | -1 | -3 | -2
CCC(c1nnc(SCc2nc3ccccc3s2)n1Cc1ccccc1)N(C)C (stereo unspecified) | 2 | 0 | 0 | 2 | 5.7*
O=C(NCCCc1ccccc1)c1ccccc1 | 1 | 0 | 0 | 7 | 3
Fc1ccc(NC(=S)NNc2ncc(C(F)(F)F)cc2Cl)c(F)c1 | -3 | -4 | -3 | -13 | -7
Cc1ccc(C)n1NC(=O)c1ccccc1O | 3 | 2 | 1.4* | 4 | 4
O=C(Nc1nc2ccccc2s1)c1c(F)cccc1Cl | 1 | 3 | 0 | 8 | 1
N/C(Cc1cccs1)=N\OC(=O)COc1ccc(Cl)cc1Cl | 2 | 1 | -1 | 13* | 4
Cc1cccc(C(=O)NCC(=O)OCC(=O)NC2CCCCCCC2)c1 | 2 | -1 | -2 | 0 | 1
COCCN(C(=S)Nc1ccccc1C)C(C)c1ccco1 (stereo unspecified) | 0 | 2 | 0 | -2 | -1
O=C(Nc1ccc(Br)c(Cl)c1)c1ccco1 | 1 | 4 | 0 | 11* | 4
COC(=O)c1ccc(Cn2nnc3ccccc32)cc1 | 0 | 2 | -1 | 0 | -2
Cc1nc(NC(=O)/C=C/c2ccc(F)cc2)sc1C(=O)N(C)C | 1 | 0 | -2 | -1 | 0
C=CCc1ccccc1OCCSc1nc2ccc([N+](=O)[O-])cc2s1 | 1 | 0 | 2.0* | 0 | 2
Cc1ccc(NC(=O)Nc2ccc3c(c2)OCO3)nc1 | 2 | 1 | -1 | 13* | 0
SMILES | DAX1 inh-1 | DAX1 inh-2 | ssDAF-12 act | hgDAF12 agonist | hcDAF-12 act
N#CCC[C@@H]1CC[C@]2(CCCN(Cc3ccc(Br)cc3)C2)O1 | 0 | . | 0 | -2 | 2
CC(C)=CC(=O)Nc1nc2ccc([N+](=O)[O-])cc2s1 | 0 | 0 | -1 | 13* | 2
Cc1cccc2nc(-c3ccccc3)c(-c3ccc(CN4CCC5(CC4)CNc4ccccc45)cc3)nc12 | 0 | . | 0 | 3 | 0
Cc1ccc(/C=N/NC(=S)N2CCOCC2)cc1 | 2 | 1 | 0 | 12* | 4
O=C(COC(=O)c1ccccc1-n1cnnn1)c1ccccc1 | 0 | 1 | -1 | 1 | 3
COc1ccc(S[C@]2(C(=O)NCC(C)C)CC(=O)N[C@@H]2c2ccc(OC)cc2)cc1 | 0 | . | -1 | 0 | 0
COc1ccc(NC(=O)COCC(=O)Nc2ccc(C)cc2)cc1 | 0 | 5.6* | -1 | -1 | 0
CC(=O)Nc1ccc(NC(=O)CCn2nnc3ccccc32)cc1 | 0 | -1 | 1.3* | 1 | 4
O=C(On1c(-c2ccccc2)nc2ccccc2c1=O)c1ccco1 | 0 | 1 | 0 | 4 | 1
O=c1[nH]c2ccc(NS(=O)(=O)c3ccc(Cl)cc3)cc2[nH]1 | 0 | 5.0* | -2 | 1 | 2
CC1CCc2c(sc(/N=C/c3ccco3)c2C(N)=O)C1 (stereo unspecified) | 2 | 3 | -1 | 3 | 0
CC(=O)Nc1ccc(NC(C)=C(C#N)C#N)cc1 | 0 | 4.3* | -1 | -2 | 1
COC(=O)CC1C(=O)NCCN1C(=S)Nc1ccc(F)cc1 (stereo unspecified) | 0 | 5.2* | -1 | 2 | 1
Cc1ccc(NC(=O)c2ccc(N3C(=O)C4CC=C(Cl)CC4C3=O)cc2)cc1 (stereo unspecified) | 2 | -1 | -1 | 2 | -1
COc1ccccc1/C=C/C(=O)NC(=S)Nc1ccccn1 | 1 | 2 | 1.4* | 5 | 3
Cc1ccc(NC(=O)CCSc2ccccn2)cc1 | 4.4* | 4.2* | 0 | 11* | 2
O=C(/C=C/c1cccs1)Nc1ccc(N2CCOCC2)c(S(=O)(=O)Nc2ccccc2Cl)c1 | -1 | -3 | -3 | -1 | -4
CCN(CC)c1ccc(C(=S)NC2CCCCC2)cc1 | -1 | -1 | -1 | 2 | -2
c1ccc(Cn2c(-c3ccco3)nc3nc4ccccc4nc32)cc1 | 2 | 2 | 0 | 7 | 1
Cn1cc(CN2CCc3c([nH]c4ccccc34)C2C(C)(C)C)cn1 (stereo unspecified) | -1 | 0 | -1 | -2 | 5.9*
O=C(COc1ccc([N+](=O)[O-])cc1Cl)N1CCc2ccccc21 | 4.4* | 1 | 1 | 9 | 5
O=C(Nc1cc(Cl)ccc1F)C1CCCN(c2nnc(-n3cccc3)s2)C1 (stereo unspecified) | 0 | . | -1 | -5 | -2
Cc1ccc(C(O)c2ncc(-c3ccc(F)cc3)[nH]2)c(C)c1 (stereo unspecified) | -1 | . | -1 | -3 | -1
COc1cc(OC)cc(-c2nc3ccccc3c(=O)n2OC(=O)c2ccccc2C)c1 | 0 | -1 | -1 | 12* | -1
C[C@H]1C2CC(OC(=O)Nc3ccc(C(F)(F)F)cc3)C(C2)[C@H]2CCCCN21 (stereo partly specified) | 1 | . | -1 | 0 | -1
COCCCNC(=O)C[C@H]1C[C@@]2(C(=O)OC)C(=C[C@H](COCc3ccccc3)O[C@@H]2C)N(Cc2ccccc2)C1=O | 1 | . | -1 | 2 | 0

Bioassay records: PubChem BioAssay, The Scripps Research Institute Molecular Screening Center
